Experimental findings from PubChem BioAssay (NCATS) are described below.

Assay [1] concerns CRL-7250. Kind of assay: Cytotoxic Profiling of Annotated Libraries Using Quantitative High-Throughput Screening (AID 1296008). Further: nearly all actives have a fitted effect of over 60% in size. As to conditions: Five cell lines viability, CellTiter-Glo ATP luminescence, 48-72 h; max response: active compounds read low. A digest of the protocol:
(§1)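 Compounds were pin-transferred onto cells and incubated 48 or 72 hr at 37 degree Celsius, 95% humidity. CellTiter-Glo was added, plates sat 10 min at room temperature, then ATP-coupled luminescence was imaged as the viability read-out.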

Assay [2] deals with HEK293. Described as above. Particulars: Five cell lines viability, CellTiter-Glo ATP luminescence, 48-72 h; max response: active compounds read low. The procedure, abridged:
as §1
For orientation: In ATP-based viability assays light output follows the ATP content of the culture.

Assay [3] deals with HaCat. Described as above. Particulars: Five cell lines viability, CellTiter-Glo ATP luminescence, 48-72 h; max response: active compounds read low. A digest of the protocol: as §1
In assay [4] the test system is KB-3-1. The assay is described as above. Particulars: Five cell lines viability, CellTiter-Glo ATP luminescence, 48-72 h; max response: active compounds read low. A digest of the protocol:
as §1

Assay [5] has as its system NIH3T3. The assay is described as above. Particulars: Five cell lines viability, CellTiter-Glo ATP luminescence, 48-72 h; max response: active compounds read low. The procedure, abridged:
as §1

The subject of assay [6] is HEK293T. Kind of assay: qHTS assay to identify novel small-molecules to repurpose for Merkel cell carcinoma treatment (AID 1296009). Further: nearly all actives have a fitted effect of over 60% in size. Further: potency means the concentration at half of the fitted maximal effect. As to conditions: MCC and control cell lines, CellTiter-Glo viability, 72 h; series mostly up to 44.8 µM. The procedure, abridged:
(§2)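 Viability readout: ATP luminescence (CellTiter-Glo) after 72 hr drug exposure at 37 degree celsius. Dose-response format was 8 points for NPC and 11 points for MIPE; data normalized to in-plate controls.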

Assay [7] relates to MCC-13. Described as above. As to conditions: MCC and control cell lines, CellTiter-Glo viability, 72 h; series mostly up to 46 µM. A digest of the protocol:
as §2

Assay [8] concerns MCC-26. Described as above. Particulars: MCC and control cell lines, CellTiter-Glo viability, 72 h; series mostly up to 46 µM. A digest of the protocol:
as §2

The test system of assay [9] is MKL-1. Described as above. Particulars: MCC and control cell lines, CellTiter-Glo viability, 72 h; series mostly up to 46 µM. The procedure, abridged:
as §2

Assay [10] deals with MKL-2. Described as above. As to conditions: MCC and control cell lines, CellTiter-Glo viability, 72 h; series mostly up to 46 µM. The procedure, abridged: as §2
In assay [11] the test system is UISO. The assay is described as above. As to conditions: MCC and control cell lines, CellTiter-Glo viability, 72 h; series mostly up to 46 µM. The procedure, abridged:
as §2

Assay [12] deals with WaGa. The description is as above. Particulars: MCC and control cell lines, CellTiter-Glo viability, 72 h; series mostly up to 46 µM. A digest of the protocol:
as §2

Assay [13] deals with HACAT. The description is as above. Particulars: MCC and control cell lines, CellTiter-Glo viability, 72 h; at 44.8 µM (top of the series) unless noted. A digest of the protocol: as §2
Assay [14] has as its system C33A. Kind of assay: Primary qHTS to identify gynecologic anti-cancer compounds using libraries of approved drugs and bioactive compounds (AID 1345084). Further: nearly all actives have a fitted effect of over 55% in size. Particulars: Gynecologic cancer cell panel viability, ATPlite luminescence, 48 h; series mostly up to 57.5 µM. The procedure, abridged:
(§3)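 ATP-based viability (ATPlite), 1,000 cells/well, 16 h pre-incubation, 48 h compound at 37 C, 5% CO2, 15 min RT before read.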

Assay [15] deals with CASKI. The description is as above. As to conditions: Gynecologic cancer cell panel viability, ATPlite luminescence, 48 h; series mostly up to 57.5 µM. A digest of the protocol:
as §3

Assay [16] relates to Es-2. The assay is described as above. As to conditions: Gynecologic cancer cell panel viability, ATPlite luminescence, 48 h; series mostly up to 57.5 µM. A digest of the protocol: as §3
Assay [17] relates to HeLa. The assay is described as above. Particulars: Gynecologic cancer cell panel viability, ATPlite luminescence, 48 h; series mostly up to 57.5 µM. A digest of the protocol:
as §3

Inconclusive results are not listed. Unmarked numbers belong to inactive results. Calls of active or inactive are those of the source. The call rests on the fitted dose curve; in most records, active means well fitted curve in the direction sought with a large enough effect; inconclusive means small, poorly fitted or top-dose-only effect, or another doubt; inactive means no such curve, though single readings can be large; an effect the other way counts as inactive or inconclusive.
On the % scale 0 is the no-effect control and ±100 the full control effect.

For the compound `O=C1c2c(O)cccc2[C@@H]([C@@H]2O[C@H](CO)[C@@H](O)[C@H](O)[C@H]2O)c2cc(CO)cc(O)c21`, the max response in assay [1] was -3.91%; in assay [3] it was -8.19%; in assay [5], 4.49%. Besides, the compound was classed as inactive in assay [2] and in [4]. Also, the Potency result in [6], in [7], in assay [8], in assay [9], in assay [10] and in assay [11] was “inactive” in each case. In addition, the Potency entry in assay [12] was “inactive”.

With `CC(=O)O[C@]1(C(C)=O)CC[C@H]2[C@@H]3C=C(C)C4=CC(=O)CC[C@]4(C)[C@@H]3CC[C@@]21C`, the result in assay [1] and in [4] was inactive. The values for the max response in [2] and in assay [5] were -9.75% and 4.47%, respectively. The outcome in assay [3] and in [13] was “inactive; activator” throughout. In assay [7], the Potency entry was “inactive”. Besides, the figures for the Potency in [9], in [10] and in [12] were 3.32 µM (active), 2.35 µM (active) and 1.87 µM (active), respectively.

As for `CC(=O)NC(CS)C(=O)O` (centres undefined), the max response in [1] was 1.57%; in assay [2] it was -9.86%; in assay [4] it was -3.44%; in assay [5], -5.75%. The outcome in [3] and in assay [13] was inactive. In addition, the Potency result in assay [7], in assay [8], in assay [9], in [10], in [11] and in assay [12] was “inactive” throughout.

Regarding `c1cc(CN2CCCNCCNCCCNCC2)ccc1CN1CCCNCCNCCCNCC1`, the max response in assay [1] is -0.856%; in assay [3], -12.9%; in assay [4] it was -8.95%; in assay [5], -1.27%. The call in assay [2] was inactive. In addition, the Potency entry in assay [6], in assay [7], in assay [8], in assay [9], in assay [10] and in assay [11] was “inactive” throughout. The Potency entry in assay [12] is “inactive”.

For `CC(C=CC=C(C)C=CC1=C(C)CCCC1(C)C)=CC=CC=C(C)C=CC=C(C)C=CC1=C(C)CCCC1(C)C`, the max response in assay [1] was -6.98%; in assay [2] it was -0.757%; in assay [4], 8.98%; in assay [5], -4.98%. Also, the compound was called inactive in assay [3] and in [13]. The Potency entry in [7], in assay [8], in assay [9] and in assay [11] was “inactive” each time.

Regarding `O=C(O)CCCCCC(=O)NN=C1CCCC1`, the max response was 1.92% in [1], 0.832% in assay [3], 3.36% in assay [4] and 3.56% in assay [5]. In addition, the call in assay [2] was inactive. Besides, the Potency result in assay [6], in assay [7], in [8], in assay [9], in assay [10] and in [11] was “inactive” each time. Moreover, in assay [12], the Potency result was “inactive”.

Take `C[N+]1(C)[C@@H]2C[C@@H](OC(=O)C(O)(c3cccs3)c3cccs3)C[C@H]1[C@@H]1O[C@@H]12`: the call in assay [1], in assay [3], in assay [4] and in [13] was inactive. The max response in assay [2] is -10%; in assay [5], -6.05%. The Potency entry in assay [7], in assay [8], in assay [9], in assay [10], in assay [11] and in [12] was “inactive” throughout. Further, the Potency result in assay [14], in [15], in assay [16] and in [17] was “inactive” throughout.
